# Data taken from ChEMBL document CHEMBL4296182, “CO-ADD screening of NIH NCI Diversity Set V”.
# For part of these data: Measured potencies and affinities stand elsewhere.
# Assays:
# [1] = tested on: Staphylococcus aureus; assay: Antibacterial activity against Staphylococcus aureus MRSA ATCC 43300 (CO-ADD:GP_020); MIC in CAMBH media using NBS plates, by Resazurin F(560/590); assay type: functional; conditions: Concentration 20 uM, ASSAY_TEST Inhibition of Bacterial Growth, detection method Resazurin, Fluorescence (ex560/em590), MEDIA CAMHB, plate type 384well, CORNING #3640, time 18 hr
# [2] = tested on: Acinetobacter baumannii; assay: Antibacterial activity against Acinetobacter baumannii ATCC 19606 (CO-ADD:GN_034); MIC in CAMBH media using NBS plates, by Resazurin F(560/590); assay type: functional; conditions: Concentration 20 uM, ASSAY_TEST Inhibition of Bacterial Growth, detection method Resazurin, Fluorescence (ex560/em590), MEDIA CAMHB, plate type 384well, CORNING #3640, time 18 hr
# [3] = tested on: Escherichia coli; assay: Antibacterial activity against Escherichia coli ATCC 25922 (CO-ADD:GN_001); MIC in CAMBH media using NBS plates, by Resazurin F(560/590); assay type: functional; conditions: Concentration 20 uM, ASSAY_TEST Inhibition of Bacterial Growth, detection method Resazurin, Fluorescence (ex560/em590), MEDIA CAMHB, plate type 384well, CORNING #3640, time 18 hr
# [4] = tested on: Klebsiella pneumoniae; conditions: Concentration 20 uM; ASSAY_TEST Inhibition of Bacterial Growth; detection method Absorption (OD600); MEDIA CAMHB; plate type 384well; NBS; CORNING #3640; time 18 hr
# [5] = tested on: Candida albicans; conditions: 20 µM
# [6] = tested on: Cryptococcus neoformans; conditions: Concentration 20 uM; ASSAY_TEST Inhibition of Fungal Growth; detection method Resazurin; Absorption (OD600-OD570); plate type 384well; NBS; CORNING #3640
Compound,Inhibition [1] [%],Inhibition [2] [%],Inhibition [3] [%],Inhibition [4] [%],Inhibition [5] [%],Inhibition [6] [%]
O=C(O)CSc1ccc(NC(=O)Nc2ccccc2F)cc1,18.21,6.88,2.53,17.8,-1.57,-6.03
CCOC(=O)Cc1cnc(S)nc1O,9.6,-11.54,7.99,8.74,1.43,-1.74
CCCCSc1cc(O)nc(N)n1,-2.6,-7.06,16.01,10.64,-1.45,-8.65
CC(C)(C)NC(=O)c1ccc(C(=O)NC(C)(C)C)cc1,-9.07,-9.96,2.15,15.3,8.15,-7.37
O=c1[nH]cc(Cl)cc1Cl,16.39,-19.78,16.35,10.84,-0.92,0.46
C#CCOCC1CN(c2ccccc2)C(=O)O1 (stereo not given),-1.12,12.08,6.4,9.96,6.35,-15.19
O=C1COc2c1ccc(O)c2O,0.46,-23.14,5.49,7.13,0.16,-9.43
Nc1ccc(/N=N/c2ccc(O)cc2)c(N)n1,-3.88,-10.7,0,0.93,0.86,-14.36
Cc1cc(O)c2cc(C(=O)c3ccccc3)ccc2n1,13.49,5.7,2.87,7.32,2.58,-7.43
Cc1csc(NC(=O)c2ccc(C(=O)Nc3nc(C)cs3)cc2)n1,-1.48,17.46,2.37,21.27,-0.71,-1.68
O=C1c2ccccc2C(=Cc2cccnc2)c2ccccc21,8.79,-7.39,6.86,10.23,9.01,-9.38
CCOC(=O)C1=C(N)N=C(N)C1=Nc1ccc(OC)cc1,10.45,-11.35,6.73,4.94,-1.95,-7.84
Nc1ccccc1Sc1cc(Cl)nnc1Cl,10.59,-10.6,6.4,13.76,6.84,-6.72
CC1(C)CC(=O)C(CC(=O)c2ccccc2)=C(NNC(=N)N)C1,1.47,8.18,4.18,-0.42,5.62,-4.09
C=CCOC(=O)/C=C\C(=O)NC(N)=O,5.08,-11.84,0.88,29.86,7.76,0.75
COc1cc2c(cc1OC)C(C1(O)CCCCC1)NCC2 (stereo not given),18.67,-1.81,15.36,-0.68,-2.01,-12.78
Oc1nc2ccccc2n1C1=CCNCC1,-11.2,-15.97,0.33,8.73,2.14,-5.4
C=C(C)CN1C(=O)C(C)S/C1=N/N=C1/SCC(=O)N1C (stereo not given),12.61,8.16,1.61,14.62,6.81,-8.83
Oc1ccccc1/N=C/c1c(O)ccc2ccccc12,7.8,-11.56,8.07,1.58,52.3,25.14
Nc1ccc(C(=O)Oc2ccc([N+](=O)[O-])cc2)cc1,12.07,4.99,4.45,11.91,3.13,-14.05
CC12CCC(/C(=N/c3ccc(/N=C4\C(=O)C5(C)CCC4C5(C)C)cc3)C1=O)C2(C)C,-7.11,-9.62,14.23,11.61,0.19,-4.9
COc1ccc([N+](=O)[O-])cc1NS(=O)(=O)c1ccc(C)cc1,7.11,4.99,7.35,9.82,5.66,-6.48
CN1CCC(n2[nH]c(-c3ccccc3)c(Cc3ccccc3)c2=O)CC1 [BENZPIPERYLON],11.83,-21.66,9.93,7.59,-2.02,-11.9
Cc1c(Cc2ccccc2)[n+]([O-])c2ccccc2[n+]1[O-],19.3,-9.71,20.29,-6.69,-1.35,-12.82
COc1cc(CC(=O)C(=O)O)oc(=O)c1,12.14,6.41,-2.06,12.51,3.8,-8.52

Compound,Inhibition [1] [%],Inhibition [2] [%],Inhibition [3] [%],Inhibition [4] [%],Inhibition [5] [%],Inhibition [6] [%]
COc1cc2c(=O)n3c4c(cccc4c2cc1OC)CC3,9.4,-8.34,13.88,1.26,1.37,-14.32
CN(NC(=O)C(=O)NCc1ccco1)C(=O)NC1CCCCC1,1.27,11.61,-11.28,10.63,4.23,3.93
COc1ccc(-c2cc(-c3ccccc3)c(-c3ccccc3)nn2)cc1,-3.16,8.32,6.8,-1.34,2.55,-12.46
Nc1ccc2c(c1)nnn2-c1ccccc1,10.19,-3.79,12.06,-7.86,-4.43,-12.32
CSc1nc(Cl)c(Br)c(Nc2cnc(O)nc2O)n1,5.42,6.52,-1.71,4.64,-2.17,0.33
Cc1ccc(NC(=O)NNC(=O)CSC2CCc3ccccc32)c(C)c1 (stereo not given),19.06,5.57,0.84,5.08,2.67,-10.98
CCC(CC)c1ncc[nH]1,-6.72,-6.57,9.75,17.39,-1.38,-3.12
CCN(CC)CCNc1c(C)nc(C#N)c(N)[n+]1[O-],6.23,-9.24,11.24,8.95,2.9,-16.29
O=C1OCC/C1=C\NCCCCCCCCN/C=C1\CCOC1=O,-2.67,17.83,3.41,9.43,0.08,-12.67
O=C1Cc2cccc(O)c(=O)c2C(=O)O1,18.22,9.21,9.09,8.59,1.02,-4.33
COc1cc(CCC(=O)O)on1,9.35,-6.5,10.23,8.1,-0.47,-11.79
Cc1nnc(-n2cccc2)s1,4.2,-10.69,7.04,-0.01,2.45,-10.77
NC1=NC(Nc2ccccc2)=NC(c2ccccc2)N1 (stereo not given),10.62,4,5.99,5.54,6.21,-14.92
O=C(Nc1ccccc1)Oc1cccnc1O,7.3,9.45,-1.58,18.58,5.22,-7.26
O=c1[nH]c(=O)n2ncnc2[nH]1,16.94,-11.21,5.82,7.37,-1.3,-10.02
O=[N+]([O-])/C=C/c1cc2ccccc2[nH]1,0.82,-9.9,9.79,7.79,46.8,-1.09
O=C(c1ccc(Cl)nc1)c1cccs1,-3.15,14.95,-2.66,4.42,2.35,-1.99
Nc1nc(N)c(/N=N/c2ccc(S(N)(=O)=O)cc2)c(O)n1,11.8,-8.6,-8.26,23.84,0.97,-15.08
Cc1cc(OCCCCOc2ccc(C#N)cc2)ccc1[N+](=O)[O-],20.1,6.74,2.94,7.99,7.31,-12.2
COc1ccc(NC2=NC(C)(CO)CS2)cc1 (stereo not given),33.41,-4.98,1.2,15.06,1.85,5.77
O=C(O)c1ccc2c(c1Nc1ccccc1)C(=O)c1ccccc1C2=O,9.32,-23.2,18.5,7,1.26,-10.37
Cc1nc(S)nc(O)c1Cc1c(O)ccc2ccccc12,-11.57,-9.92,5.55,6.39,20.9,-9.2
O=C(Nc1ccc(Cl)c(Cl)c1)Nc1ccccc1O,-10.29,0.1,-13.39,5.08,3.05,15.14
CC(=O)c1cc2c(cc1C)CCCC2(C)C,18.6,-15.87,11.58,0.53,-0.44,-7.49
Cn1c(CO)cnc1-c1ccccc1,2.4,0.07,-8.68,2.59,2.13,-3.98
